Compounds with a hit are over-represented: about 3.6% of the library has one in this group of screens.
Autofluor counter: compound fluorescence in toxin protease inhibitor counterscreen; compound autofluorescence counterscreen, microsphere flow cytometry; hits give high values; fluorescence intensity (no concentration beside the values); 3.1% of 360,000 active; AID 624483; in the data active means fluorescence intensity above about 16000; inconclusive means no clear call, values can overlap the other calls
BoNT-A LC inh2: BoNT/A light chain protease inhibitors, primary screen, biochemical, flow cytometry, MLPCN library; multiplex microsphere protease substrate cleavage; inhibition, % at 10 µM; 0.17% of 360,000 active; further: plate controls were buffer without enzyme for full effect and enzyme alone for no effect
Anthrax LF prot: Bacillus anthracis LF protease inhibitors, primary screen, biochemical, multiplex microsphere, MLPCN library; Lethal factor (Bacillus anthracis), P15917; multiplex microsphere protease cleavage assay; inhibition, % at 10 µM; 0.12% of 360,000 active; further: plate controls were buffer without enzyme for full effect and enzyme alone for no effect
BoNT F protease: BoNT/F light chain protease inhibitors, primary screen, biochemical, flow cytometry, MLPCN library; Botulinum neurotoxin type F light chain protease (Clostridium botulinum); Multiplex microsphere protease cleavage assay; inhibition, % at 10 µM; 0.22% of 360,000 active; AID 588497, 2011; in the data active means inhibition above about 35%, passing the limit was not always enough; inconclusive means no clear call, values can overlap the other calls; further: plate controls were buffer without enzyme for full effect and enzyme alone for no effect
MazF activator: activators of E. coli MazEF toxin-antitoxin RNase, primary screen, biochemical, fluorescence, uHTS; activation, % at 20 µM; FAM/BHQ RNA-DNA oligo cleavage fluorescence, 5 h; 0.32% of 350,000 active; AID 504720, 2011; Endoribonuclease toxin MazF (Escherichia coli (strain K12)), P0AE70; in the data active means activation above about 50%
Target sequence (P0AE70 whole entry, looked up): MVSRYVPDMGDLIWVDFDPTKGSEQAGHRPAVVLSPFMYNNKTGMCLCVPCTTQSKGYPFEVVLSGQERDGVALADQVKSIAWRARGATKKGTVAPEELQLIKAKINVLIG
BoNT-A LC CP1: BoNT/A light chain protease inhibitors, confirmation, biochemical, flow cytometry, cherry pick 1 | multiplex microsphere protease assay | 3% of 720 active | inhibition, % at 10 µM | shares compounds with BoNT F protease | AID 602139, 2011; in the data active means inhibition above about 32%
BoNTF LC inh 1: BoNT/F light chain protease inhibitors, confirmation, biochemical, flow cytometry, cherry pick 1. shares compounds with BoNT F protease. multiplex microsphere protease cleavage assay. inhibition, % at 10 µM. 720 tested, under 10 active; call rule not given here
Anthrax LF CP1: Bacillus anthracis LF protease inhibitors, confirmation, biochemical, multiplex microsphere, cherry pick 1 | inhibition, % at 10 µM | shares compounds with BoNT F protease | multiplex microsphere protease cleavage assay | 720 tested, under 10 active; call rule not given here
An asterisk follows results filed as active. Unless noted, no stated cut-off is given here; in the data, active means inhibition above about 30%; inconclusive means no clear call, values can overlap the other calls; inactive means below that.

`CCCCNC(=O)CN1C(=O)C(CC)Oc2ccc(Cl)cc21` (stereo not given) gave Autofluor counter 7447, BoNT-A LC inh2 1, Anthrax LF prot 5, BoNT F protease 13 and MazF activator -4.
Screening O=C(COC(=O)C12CC3CC(CC(C3)C1)C2)Nc1ncc(Cl)cc1Cl returned Autofluor counter 14703, BoNT-A LC inh2 inconclusive, Anthrax LF prot -14, BoNT F protease 7 and MazF activator 0.
Screening CN1/C(=C/c2cccc[n+]2CCO)Sc2ccccc21 returned Autofluor counter 4024, BoNT-A LC inh2 -3, Anthrax LF prot 3, BoNT F protease -24 and MazF activator -32.
`CCn1nc(-c2ccccc2)c2nc3ccccc3nc21` gave Autofluor counter 3801, BoNT-A LC inh2 67*, Anthrax LF prot 43*, BoNT F protease 38*, MazF activator 786*, BoNT-A LC CP1 22, BoNTF LC inh 1 2 and Anthrax LF CP1 10.
`CCCCN1CC(=O)N2[C@H]3c4cc(Br)ccc4OC[C@@H]3[C@H](C(=O)OCC)[C@]2(C)C1=O` gave Autofluor counter 3899, BoNT-A LC inh2 0, Anthrax LF prot -3, BoNT F protease 2 and MazF activator 8.
CCN(c1ccccc1)c1nc(Cl)nc2c1cnn2C was read as Autofluor counter 3828, BoNT-A LC inh2 0, Anthrax LF prot -2, BoNT F protease -6 and MazF activator 0.
CSc1ccccc1-n1nnnc1SCC(=O)NCc1cccs1 was read as Autofluor counter 5236, BoNT-A LC inh2 -2, Anthrax LF prot -18, BoNT F protease inconclusive and MazF activator -4.
Screening CCCOC1CCCN(Cc2nc(-c3cnccn3)no2)C1 (stereo not given) returned Autofluor counter 4198, BoNT-A LC inh2 4, Anthrax LF prot -4, BoNT F protease 35*, MazF activator 0, BoNT-A LC CP1 0, BoNTF LC inh 1 -2 and Anthrax LF CP1 1.
Screening Cc1cc(C(=O)Nc2ccc(S(=O)(=O)Nc3onc(C)c3C)cc2)c(C)o1 returned Autofluor counter 10628, BoNT-A LC inh2 30*, Anthrax LF prot -21, BoNT F protease 42*, MazF activator -2, BoNT-A LC CP1 0, BoNTF LC inh 1 0 and Anthrax LF CP1 -1.
For C=CCn1c(CCNC(=O)c2ccccc2F)nnc1SCC(=O)Nc1ccccc1F the results were Autofluor counter 4459, BoNT-A LC inh2 -1, Anthrax LF prot -2, BoNT F protease 0 and MazF activator 3.
For COc1ccccc1N1CCN(c2nc3c(C)cccn3c(=O)c2C=O)CC1 the results were Autofluor counter 20185*, BoNT-A LC inh2 inconclusive, Anthrax LF prot -1, BoNT F protease 2 and MazF activator 2.
`Oc1ccccc1-c1nnc(-c2ccc(C(F)(F)F)cc2)o1` gave Autofluor counter 3316, BoNT-A LC inh2 1, Anthrax LF prot 1, BoNT F protease 35*, MazF activator 3, BoNT-A LC CP1 0, BoNTF LC inh 1 -3 and Anthrax LF CP1 1.
Screening CC(Sc1nccn1C)C(=O)Nc1ccc(C(N)=O)cc1 (stereo not given) returned Autofluor counter inconclusive, BoNT-A LC inh2 22, Anthrax LF prot 2, BoNT F protease 39*, MazF activator 4, BoNT-A LC CP1 0, BoNTF LC inh 1 -5 and Anthrax LF CP1 -1.
For CCOc1ccc2nc3cc(NCc4ccc(OC)cc4)ccc3c(N)c2c1 the results were Autofluor counter 3686, BoNT-A LC inh2 70*, Anthrax LF prot -14, BoNT F protease -164, MazF activator -89, BoNT-A LC CP1 33*, BoNTF LC inh 1 -58 and Anthrax LF CP1 8.
Cc1cc(-c2cccs2)c2c(N)c(C(=O)c3ccc4c(c3)OCO4)sc2n1 was read as Autofluor counter 2808, BoNT-A LC inh2 56*, Anthrax LF prot 22, BoNT F protease 16, MazF activator -109, BoNT-A LC CP1 21, BoNTF LC inh 1 0 and Anthrax LF CP1 15.
Screening O=C(COC(=O)CCS(=O)(=O)c1ccccc1)NNC(=O)c1ccc([N+](=O)[O-])cc1 returned Autofluor counter 3462, BoNT-A LC inh2 0, Anthrax LF prot -4, BoNT F protease -3 and MazF activator 4.
Screening Cc1nnc(SCC(=O)NC(C)(C)C)n1C1CCCCC1 returned Autofluor counter 2608, BoNT-A LC inh2 3, Anthrax LF prot 0, BoNT F protease 40*, MazF activator 0, BoNT-A LC CP1 3, BoNTF LC inh 1 12 and Anthrax LF CP1 1.
O=S(=O)(Nc1ccc(Cl)nn1)c1ccccc1 was read as Autofluor counter 4098, BoNT-A LC inh2 6, Anthrax LF prot 0, BoNT F protease 38*, MazF activator -4, BoNT-A LC CP1 -2, BoNTF LC inh 1 -1 and Anthrax LF CP1 -3.
For C[C@@H]1CN([C@H](C)CO)C(=O)CCCn2nncc2CO[C@@H]1CN(C)S(=O)(=O)c1cccs1 the results were Autofluor counter 3015, BoNT-A LC inh2 0, Anthrax LF prot -4, BoNT F protease -11 and MazF activator 0.
`CCCNC(=O)c1ccccc1NC(=O)c1ccccc1N(C)S(=O)(=O)c1ccc(C)cc1` gave Autofluor counter 12100, BoNT-A LC inh2 -1, Anthrax LF prot 1, BoNT F protease 38*, MazF activator 3, BoNT-A LC CP1 -1, BoNTF LC inh 1 -1 and Anthrax LF CP1 -1.
`Nc1ccccc1NC1CCCCC1` gave Autofluor counter 2264, BoNT-A LC inh2 74*, Anthrax LF prot 15, BoNT F protease -30, MazF activator 11, BoNT-A LC CP1 17, BoNTF LC inh 1 -16 and Anthrax LF CP1 15.
`O=c1c(/C=C(\O)c2ccccc2)nc2ccccc2n1-c1ccccc1` gave Autofluor counter 17938*, BoNT-A LC inh2 61*, Anthrax LF prot 41*, BoNT F protease active, MazF activator -428, BoNT-A LC CP1 40*, BoNTF LC inh 1 36* and Anthrax LF CP1 32*.
For COCC(=O)N1CCC(Oc2ccc(C(=O)N3C[C@@H]4CCC[C@H]3C4)cc2)CC1 the results were Autofluor counter 4474, BoNT-A LC inh2 -1, Anthrax LF prot 1, BoNT F protease -10 and MazF activator 2.

Screening results (PubChem BioAssay)
